Results published in PubChem BioAssay AID2283227 (EPA ToxCast).
Results filed as inconclusive are left out. Active and inactive are the calls of the source. How the source made its calls: active means hit-call score of the fitted dose curve at least 0.9, where 1 is the maximum; inconclusive means response in the unintended direction; inactive means score below 0.9.

Test system: pig Methylenetetrahydrofolate Reductase (MTHFR), gene 397180
Assay: NVS_ENZ_pMTHFR: NovaScreen (NVS) Enzymatic Assay for pig Methylenetetrahydrofolate Reductase (MTHFR)
Procedure: NVS_ENZ_pMTHFR is a biochemical, single-readout assay that uses extracted gene-proteins from Porcine kidney in a tissue-based cell-free assay. Measurements were taken 1 hour after chemical dosing in a 96-well plate.NVS_ENZ_pMTHFR is one of one assay component(s) measured or calculated from the NVS_ENZ_pMTHFR assay. It is designed to make measurements of enzyme activity, a form of enzyme reporter, as detected with scintillation counting signals by Lysate-based radiodetection technology.Data from the assay component NVS_ENZ_pMTHFR was analyzed into 1 assay endpoint. This assay endpoint, NVS_ENZ_pMTHFR, was analyzed in the positive analysis fitting direction relative to DMSO as the negative control and baseline of activity. Using a type of enzyme reporter, loss-of-signal activity can be used to understand changes in the enzymatic activity as they relate to the gene MTHFR. Furthermore, this assay endpoint can be referred to as a primary readout, because this […] where this one serves a enzymatic activity function. To generalize the intended target to other relatable targets, this assay endpoint is annotated to the oxidoreductase intended target family, where the subfamily is methylenetetrahydrofolate reductase.
Binding assays used specific radioligands (tritiated, iodinated) with non-radioactive competitive displacement ligands in agonist or antagonist protocols (as indicated) and various reference compounds and inhibitors to titrate specific binding to receptors and transporters. Most enzyme assays (CYPs, kinases, phosphatases, proteases, HDACs) used recombinant protein and specific substrates (fluorescence mostly, some colorimetric and radioactive) and inhibitors, followed by a biochemical separation of substrate and product. All assays for the biochemical HTS were initially run in duplicate at a single concentration (10 uM for CYP450 assays and 25 uM for all others). Assay-chemical combinations meeting a pre-defined threshold (e.g., 30% inhibition and other criteria defined below) were then run in singleton concentration-response format with maximum concentration of 20 uM for CYPs and 50 uM for all others. Each assay was run with positive and negative controls, and concurrent controls on every plate. The follow-up (secondary) screen tested active chemical-pairs in concentration series, as well as a few additional assays not tested in the primary screen, some selected negative inactives, and several cases re-run in the concentration series for confirmatory purposes.

| SMILES | outcome | AC50 |
| --- | --- | --- |
| COP(=O)(OC)OC=C(Cl)Cl | inactive |  |
| CC(=NC#N)N(C)Cc1ccc(Cl)nc1 | inactive |  |
| CC(C)(C)C(=O)C(Oc1ccc(Cl)cc1)n1cncn1 (stereo unspecified) | inactive |  |
| COc1nc(C)nc(NC(=O)NS(=O)(=O)c2ccccc2Cl)n1 | inactive |  |
| CN(C)c1nc(=O)n(C2CCCCC2)c(=O)n1C | inactive |  |
| N#Cc1c[nH]cc1-c1cccc2c1OC(F)(F)O2 | inactive |  |
| COC(=O)c1c(C(F)F)nc(C(F)(F)F)c(C2=NCCS2)c1CC(C)C |  | 6.46 µM (active) |
| CC(C)Oc1cc(-n2nc(C(C)(C)C)oc2=O)c(Cl)cc1Cl | inactive |  |
| CCCCOC(=O)c1ccccc1C(=O)O | inactive |  |
| CCc1cccc(CC)c1N(COC)C(=O)CCl | inactive |  |
| CCCCOCN(C(=O)CCl)c1c(CC)cccc1CC | inactive |  |
